Compound activity as filed in PubChem.
Rows were chosen to be rich in hits. Some 8% of all compounds tested hit in one or more screens of this group.
KB-V1 cytotox = KB-V1 MDR subline cytotoxicity. KB-V1 MDR cells viability, CellTiter-Glo, 72 h. Potency, µM (series often up to 46.1 µM), usual class: cytotoxic. hit rate 3.4% among 400,000. AID 1347076; also: % is scaled to controls: 0 for no effect and ±100 for the full control effect; nearly all actives have a fitted effect of over 60% in size
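KB-V1 MDR subline cells in DMEM (phenol-red free, 10% FBS) exposed to compounds in qHTS concentration series for 72 h at 37 degrees C. Viability read by CellTiter-Glo luminescence; concentration-effect curves fitted after normalization and correction.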
MCF10A rereplic = induces DNA re-replication in MCF 10a normal breast cells; MCF 10A DNA re-replication, Hoechst nuclear intensity, 48 h; Potency, µM (series often up to 46.1 µM), for inactives: top-dose activity, positive = re-replication, most hits filed as activators; hit rate 2.9% among 350,000; AID 624296; also: % of control where 0% means no effect; nearly all actives have a fitted effect of over 50% in size
HT1080NT lethal = kills 2HG-producing HT-1080-NT fibrosarcoma cells. HT-1080-NT fibrosarcoma viability, CellTiter-Glo ATP luminescence, 48 h. Potency, µM (doses to about 46.1 µM), inactives show at the top dose activity, negative = less viability, usual class: cytotoxic. hit rate 1.6% among 360,000;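 also: NT is the 2HG producing partner of a matched IDH1 knockdown line; 0% = DMSO-treated cells and -100% = media-only wells without cells; nearly all actives have a fitted effect of over 55% in size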
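750 cells/well, RPMI + 5% FBS; 2 h settle, compound pin-transfer, 48 h at 37 degrees C. CellTiter-Glo 10 min RT, luminescence. Normalized to DMSO and media-only wells.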
KB-3-1 cytotox = KB-3-1 parental cell cytotoxicity; hit rate 1.4% among 400,000; KB-3-1 viability, CellTiter-Glo ATP luminescence, 72 h; Potency, µM (titrated, usually from 46.1 µM), hits mostly cytotoxic; AID 1347075; also: % is scaled to controls: 0 for no effect and ±100 for the full control effect; nearly all actives have a fitted effect of over 60% in size
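Cytotoxicity measured as CellTiter-Glo luminescence after 72 h at 37 C. Compound titrations were pinned onto drug-naive KB-3-1 parental adenocarcinoma cells grown in DMEM with 10% FBS, and normalized data fitted to concentration-response curves.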
SW480 rereplic = inducers of DNA re-replication in SW480 colon cancer cells; SW480 DNA re-replication, Hoechst DNA content imaging, 48 h; Potency, µM (titrated, usually from 46.1 µM), without a hit: top-dose re-replication activation, actives largely listed as activators; hit rate 1.8% among 340,000; AID 624297; also: % of control where 0% means no effect; nearly all actives have a fitted effect of over 55% in size
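Compounds, transferred as 23 nL by pin tool, were incubated with cells for 48 hr; DNA content per nucleus was then quantified by Hoechst staining and fluorescence plate imaging.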
HT1080 IDH1KD tx = toxicity to HT-1080 IDH1 knockdown cells (counter line) | HT-1080 IDH1 knockdown viability, ATP luminescence, 48 h | Potency, µM (highest dose often 46.1 µM), for inactives: at the highest dose activity, negative = toxicity, most hits filed as cytotoxic | hit rate 2% among 360,000 | AID 686971;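 also: 0% = DMSO wells and -100% = cell-free medium wells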
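CellTiter-Glo luminescence after 48 h compound exposure at 37 degrees C of IDH1-knockdown HT-1080 cells in 5% FBS RPMI. %Activity scaled between DMSO wells and cell-free media wells, with curves fitted and assigned curve classes.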
* hit, by the source's call; i = inactive; ? = inconclusive; . = no result given. Calls follow the shape of the dose curve; as a rule, active = well fitted curve in the direction sought with a large enough effect; inconclusive = small, poorly fitted or top-dose-only effect, or another doubt; inactive = no such curve, though single readings can be large; an effect the other way counts as inactive or inconclusive. Potency is read from the fitted curve at half-maximal effect.

SMILES	KB-V1 cytotox	MCF10A rereplic	HT1080NT lethal	KB-3-1 cytotox	SW480 rereplic	HT1080 IDH1KD tx
CC(=O)c1ccccc1NS(=O)(=O)c1c(C)nn(-c2ccccc2)c1C	9.2µM*	15%	-10%	i	-7%	-17%
COC(=O)c1c(C)oc2ccc(N(C(=O)c3ccncc3)S(=O)(=O)c3cc(C)ccc3C)cc12	6.5µM*	.	.	13µM*	.	.
CCC(CO)Oc1cc(NCc2ccccc2)c2ncn(C(C)C)c2c1 (centres undefined)	i	-3%	9%	i	13%	-3%
COc1ccc(CC(=O)OCC(=O)N2CCCC(C)C2)cc1 (centres undefined)	i	-1%	19%	i	-4%	11%
Cc1ccc(S(=O)(=O)Nc2c(C)cc([N+](=O)[O-])cc2C)cc1	i	-3%	-2%	i	-4%	0%
N=c1c2c(-c3ccccc3)c(-c3ccccc3)n(Cc3ccccc3)c2ncn1CCCn1ccnc1	?	30%	23µM*	?	?	23µM*
Cc1ccc(-n2ncc(C(=O)NCCN3CCC(Cc4ccccc4)CC3)c2C2CCN(C(=O)OC(C)(C)C)CC2)cc1	i	.	.	?	.	.
COc1ccccc1Nc1nnc(SCC(=O)Nc2nc(-c3ccc(F)cc3)cs2)s1	i	66%	23µM*	i	?	?
CCC(c1nnnn1C(C)(C)C)N1CCN(C2CCCC2)CC1 (centres undefined)	i	-16%	9%	i	1%	13%
O=C(NCc1ccncc1)c1ccc(Oc2ccccc2)cc1	?	2%	-21%	?	2%	-27%
O=C(CSc1ncccn1)Nc1ncc(C(F)(F)F)cc1Cl	i	2.1µM*	-1%	i	-61%	-3%
CS/C(=N\S(=O)(=O)c1ccc(F)cc1)c1ccccc1	?	.	.	i	.	.
CCN1CCc2c(sc(NC(=O)c3ccc(S(=O)(=O)N(CC)c4ccccc4)cc3)c2C(N)=O)C1	?	12µM*	18µM*	?	?	5.8µM*
CCN(CC)S(=O)(=O)c1cccc(NC(=O)COc2ccc(Cl)cc2Br)c1	21µM*	16%	4%	?	13%	-7%
CCOc1ccc(N(C(=O)c2snc(C(N)=O)c2N)C(CC)C(=O)NC2CCCC2)cc1 (centres undefined)	i	0%	-1%	i	23µM*	2%
CC1(C)CCN2CCC(C)(C)c3c(O)ccc1c32	i	13µM*	?	?	?	?
O=C(N/N=C1\CC(c2ccccc2)Oc2ccccc21)c1cccnc1 (centres undefined)	?	7%	?	i	?	12µM*
NNc1nc(-c2ccccc2)nc2sc3c(c12)CCCC3	?	22%	-18%	i	-17%	-11%
COc1ccc(C(=O)C(CCCCC(CN(C)C)C(=O)c2ccc(OC)cc2)CN(C)C)cc1 (centres undefined)	13µM*	?	-14%	i	?	?
CSc1ccc(/C=N/n2c(C3CCCCC3)n[nH]c2=S)cc1	i	16µM*	?	i	?	?
Cc1ccc(C)c(OCc2cc(C(=O)N3CCOCC3)no2)c1	i	18µM*	3%	i	28%	2%
COc1ccc(CN2C(=O)/C(=C/c3ccncc3)SC2=S)cc1	i	23µM*	?	i	?	?
COc1ccc(OC)c(Nc2cc(C(=O)NCCCN3CCOCC3)c3ccccc3n2)c1	18µM*	13%	-30%	i	8%	?
Cc1cc(C)cc(OCC(=O)N2N=C(C(F)(F)F)CC2(O)C(C)(C)C)c1 (centres undefined)	?	?	18µM*	?	5%	16µM*
O=C(NC(CC(=O)N1CCN(c2ccccc2O)CC1)c1ccccc1)c1ccccc1Cl (centres undefined)	5.8µM*	18%	-11%	i	11%	-6%
SMILES	KB-V1 cytotox	MCF10A rereplic	HT1080NT lethal	KB-3-1 cytotox	SW480 rereplic	HT1080 IDH1KD tx
O=[N+]([O-])c1ccc(/C=N/n2c(CO)nc3ccccc32)s1	i	14%	?	?	3.3µM*	?
NC(=O)C1CCCN(C(=O)NC2CCCCC2)C1 (centres undefined)	i	1%	17%	i	3%	9%
CCCCOc1ccc(C(=O)NCC2(c3ccccc3)CCOCC2)cc1	i	28%	-5%	i	18%	0%
Cc1cc(C(=O)Nc2c(C)nn(Cc3c(Cl)cccc3Cl)c2C)no1	9.2µM*	-4%	?	i	-1%	?
O=C1CCCN1c1ccc(S(=O)(=O)NCCc2ccc(Cl)cc2)cc1	18µM*	5%	-18%	i	-2%	?
CCN1CCN(C(=O)c2ccc3c(c2)N(Cc2ccc(C)cc2)CCS3)CC1	i	3%	-15%	i	?	-1%
O=C(NCc1cccnc1)c1ccc(NC(=O)c2ccc(Br)cc2)cc1	i	12%	12µM*	i	-3%	5.8µM*
COc1cccc(-c2cnc3c(NC=O)cc(-c4cccc(NC(C)=O)c4)cn23)c1	?	.	?	i	.	?
CCN(CC)S(=O)(=O)c1cccc(C(=O)NC2CCCCC2)c1	18µM*	-3%	-13%	i	-2%	?
O=C(CCNS(=O)(=O)c1ccc(Br)s1)NCc1ccc(F)cc1	i	-5%	11%	i	-13%	-1%
COc1cccc(NC(=O)c2sc3nc(N4CCOCC4)c4c(c3c2N)CC(C)(C)OC4)c1	i	.	.	i	.	.
Cn1c(=O)[nH]c(=O)c2c1nc(N1CCN(CCO)CC1)n2Cc1ccccc1Cl	i	0.65µM*	-7%	i	-16%	-5%
O=C(Cn1nnc(-c2cccs2)n1)N1c2ccccc2Sc2ccc(C(F)(F)F)cc21	i	-1%	15%	i	-4%	30%
O=S(=O)(c1ccccc1)N1CCN(S(=O)(=O)c2ccccc2)c2ccccc21	21µM*	-6%	1%	i	16%	-11%
CCn1c(N2CCN(S(=O)(=O)c3ccc(Cl)cc3)CC2)nc2ccccc21	8.2µM*	-1%	-27%	?	-1%	?
O=C(NCC1CCCO1)c1ccccc1OCc1ccc(F)cc1 (centres undefined)	?	10%	4%	i	-7%	2%
Cc1ccc(S(=O)(=O)N2CCCCC2)cc1C(=O)NCCc1ccccc1	?	19%	-2%	i	-1%	-1%
N#CCSc1nc(Nc2ccc3c(c2)OCO3)c2ccccc2n1	15µM*	?	?	i	1%	-22%
COc1ccc2nc(C)cc(Nc3ccc(C)cc3)c2c1	i	?	?	i	0%	?
CC(=O)COC(=O)c1cc(-c2ccc(C)cc2)nc2ccccc12	i	-1%	0%	i	-41%	-3%
CCNC(=S)Nc1cccc(S(=O)(=O)Nc2ccccc2OC)c1	i	6%	-12%	i	4%	-7%
